# Source: PubChem
# A selection: hits, their analogues and other compounds. The true share with any hit is near 6.9%.
# MCF10A rereplic – inducers of DNA re-replication in MCF 10A breast cells | MCF 10A DNA re-replication, Hoechst nuclear intensity, 48 h | Potency, µM (top dose mostly 46.1 µM), for the others: at the top dose activity, positive = re-replication, most hits filed as activators | 2.9% of 350,000 active | AID 624296; also: potency is read from the fitted curve at half-maximal effect; % of control where 0% means no effect; nearly all actives have a fitted effect of over 50% in size
# Vif-APOBEC3G blk – inhibitors of Vif-APOBEC3G interaction; HeLa A3G-eYFP + Vif (tagged APOBEC3G with the HIV-1 protein that degrades it), YFP fluorescence, overnight; Potency, µM (titrated, usually from 46.1 µM), for the others: at the highest dose activity, negative = active, most hits filed as inhibitors; 0.076% of 410,000 active; AID 602310; also: potency is read from the fitted curve at half-maximal effect; % is scaled to controls: 0 for no effect and ±100 for the full control effect; nearly all actives have a fitted effect of over 60% in size
# Target sequence (Q9HC16 whole entry, looked up): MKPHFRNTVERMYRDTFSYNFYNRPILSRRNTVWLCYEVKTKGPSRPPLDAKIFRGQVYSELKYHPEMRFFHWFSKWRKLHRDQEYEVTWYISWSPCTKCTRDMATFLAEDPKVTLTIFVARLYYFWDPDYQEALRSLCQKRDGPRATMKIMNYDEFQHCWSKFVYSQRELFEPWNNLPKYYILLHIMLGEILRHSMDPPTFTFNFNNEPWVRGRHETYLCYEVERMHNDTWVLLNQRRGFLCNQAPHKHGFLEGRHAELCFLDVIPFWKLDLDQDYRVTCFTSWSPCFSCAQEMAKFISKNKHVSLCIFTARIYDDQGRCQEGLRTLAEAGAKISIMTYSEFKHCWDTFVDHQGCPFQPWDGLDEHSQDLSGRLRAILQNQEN
#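 HeLa cells stably expressing Vif and C-terminally eYFP-tagged A3G, seeded overnight at 37 deg C, then exposed to compound by pintool overnight at 37 deg C. Rise in yellow fluorescence (Ex 488/Em 500-530, Acumen) marks blocked Vif-driven A3G degradation.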
# Vif-APOBEC3F blk – blocks the Vif interaction with APOBEC3F | 0.2% of 390,000 active | Potency, µM (top dose mostly 46.1 µM), without a hit: at the top dose activity, negative = active | HeLa A3F-eYFP + Vif (tagged APOBEC3F with the HIV-1 protein that degrades it), YFP fluorescence increase; also: potency is read from the fitted curve at half-maximal effect; % of control where 0% means no effect; nearly all actives have a fitted effect of over 65% in size
#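 Fluorescence increase (Ex 488/Em 500-530) after overnight compound treatment at 37 deg C flags inhibition of Vif-driven A3F-eYFP loss in stable HeLa A3F-eYFP/Vif cells seeded overnight beforehand.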
# IL-1B inflam inh – inflammasome signaling inhibition, IL-1 beta readout | activity change, % at 57.5 µM | THP-1 LPS/ATP IL-1B secretion, AlphaLISA, 16 h; stronger effect = lower value | AID 743279 | 4.7% of 360,000 active; in the data active = activity change below about -50%; inconclusive = mostly about -30% to -49%; also: % is scaled to controls: 0 for no effect and ±100 for the full control effect
#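 THP-1 cells pretreated 1 hr with compounds (up to 57.5 uM final), then stimulated with LPS (250 ng/mL final) plus ATP (1.25 mM final); secreted IL-1B measured by AlphaLISA after 16 hr, decreased signal indicating inhibition.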
# Giardia kill – Giardia lamblia killing. Giardia lamblia trophozoite viability. activity change, % at 7.66 µM, hits read low. 0.15% of 340,000 active; in the data active = activity change below about -80%; inconclusive = between about -30% and that limit;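 also: parasites exposed to compound for two days anaerobically before the ATP read; % is scaled to controls: 0 for no effect and ±100 for the full control effect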
#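 Giardia trophozoites, 100 cells per well, were exposed to compounds for 48 hrs at 37 deg C under anaerobic conditions; viability was then read as ATP content by bioluminescence after 15-30 min at room temperature.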
# SW480 rereplic – induces DNA re-replication in SW480 colon adenocarcinoma cells | SW480 DNA re-replication, Hoechst DNA content imaging, 48 h | Potency, µM (top dose mostly 46.1 µM), for the others: at the highest dose re-replication activation, hits mostly activators | 1.8% of 340,000 active | AID 624297; also: potency is read from the fitted curve at half-maximal effect; % of control where 0% means no effect; nearly all actives have a fitted effect of over 55% in size
#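 Hoechst fluorescence of nuclei (405 nm excitation, 500-530 nm emission) measured by plate-scanning imager after 48 hr compound exposure at 37 C; re-replication scored as increased number of nuclei with elevated intensity.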
# Starred values were filed as active, the others as inactive; i = inactive; ? = inconclusive; . = no result given; [ ] = another dose, or the depositor's remark. Unless noted, calls follow the shape of the dose curve; as a rule, active = well fitted curve in the direction sought with a large enough effect; inconclusive = small, poorly fitted or top-dose-only effect, or another doubt; inactive = no such curve, though single readings can be large; an effect the other way counts as inactive or inconclusive.
SMILES,MCF10A rereplic,Vif-APOBEC3G blk,Vif-APOBEC3F blk,IL-1B inflam inh,Giardia kill,SW480 rereplic
COc1ccc(-c2nnc(SCc3cc(=O)c4cc(C)cc(C)c4[nH]3)n2C)cc1,.,1%,2%,.,.,.
Cc1cc(C)cc(N(C(=O)c2nsc(Cl)c2Cl)C(C(=O)NC2CCCC2)c2ccc(O)cc2)c1 (configuration not stated),?,-9%,2%,-80*,4,?
CCNC(=O)c1c(O)c2ccccc2[nH]c1=O,6.5µM*,0%,-5%,.,5,10%
Cc1occc1C(=O)N/N=C/c1ccc(Cl)c([N+](=O)[O-])c1,?,?,-5%,-72*,-1,20%
CCOc1ccc(/C=C(\C#N)C(=O)NC2CC2)c(OCC)c1,4%,1%,-2%,-54*,-9,-12%
CCc1nc2c(OCc3ccc(Cl)cc3Cl)cccn2c1N(C=O)Cc1ccc(OC)cc1,.,-9%,.,-67*,.,.
CC1=C(C(=O)N2CCN(c3cccc(Cl)c3)CC2)C2(CCCCC2)OC1=O,.,1%,-2%,.,.,.
CN1CCN(c2cc(N3CCc4ccccc4C3)c(F)cc2[N+](=O)[O-])CC1,?,-13%,-10%,-51*,-11,?
CN(C1=C(N2CCOCC2)C(=O)c2ccccc2C1=O)c1ccccc1,10%,2%,-3%,-86*,-12,6%
O=C(N/N=C/c1cc(Cl)ccc1O)c1cccnc1,?,-17%,?,234,-14,1.3µM*
COC(=O)c1ccc(COc2ccccc2OC)o1,-7%,5%,-2%,16,3,-6%
Cc1c(C(=O)N(C)c2cccc(C(F)(F)F)c2)sc2nc3n(c(=O)c12)CCCCC3,.,-11%,1%,.,.,.
CN(C)CCCN(C(=O)c1ccc(N2C(=O)CCC2=O)cc1)c1nc2c(F)cccc2s1,11%,-1%,0%,-23,-2,5%
O=C(COc1ccc(Cl)cc1Cl)Nc1ccccn1,0%,-4%,-1%,-22,-101*,-1%
Cc1c(C(=O)Nc2ccc(Cl)cc2)c2ccccn2c1C(=O)c1ccc(F)cc1,0%,-1%,-27%,0,-8,0%
COc1ccc(Cn2ccc3nc(C)c(C(=O)NCc4ccc(SC)cc4)cc3c2=O)cc1,.,0%,-2%,.,.,.
CC(C)c1ccc(C(=O)NCCCN2CCN(CCCNC(=O)c3ccc(C(C)C)cc3)CC2)cc1,23µM*,4%,-1%,0,2,?
CC(=O)c1cccc(Nc2nc(-c3cccnc3)cs2)c1,-7%,-6%,1%,-88*,1,0%
COc1ccc(C2C3=C(CCCC3=O)Nc3ccc4ncccc4c32)cc1OC (configuration not stated),7%,-9%,1%,-13,-3,0%
COc1ccc(CNC(=O)c2cc3ccccn3n2)c(OC)c1,.,2%,1%,.,.,.
Cc1cccc2sc(NC(=O)C3CC3)nc12,?,-7%,6%,6,-3,1%
O=c1c2ccccc2nnn1CSc1ncnc2ccccc12,6%,-1%,-2%,-81*,-10,-1%
N=c1c2c(-c3ccccc3)c(-c3ccccc3)n(Cc3ccco3)c2ncn1Cc1ccco1,?,-11%,.,-6,14,2%
Nc1c(C(=O)c2ccc(F)cc2)oc2ccccc12,7.3µM*,0%,-6%,1,-6,16%
COc1ccc(S(=O)(=O)Nc2ccc3oc4c(c3c2)C(=O)CC(C)(C)C4)cc1,.,3%,0%,.,.,.
SMILES,MCF10A rereplic,Vif-APOBEC3G blk,Vif-APOBEC3F blk,IL-1B inflam inh,Giardia kill,SW480 rereplic
C/C(=N/NC(=O)CNC(=O)c1ccc2c(c1)OCO2)c1ccc2c(c1)CCCC2,?,-12%,-7%,-50*,32,?
COc1ccc(Nc2nc(NCCN3CCOCC3)nc(Nc3ccc(OC)cc3)n2)cc1,9%,0%,2%,-91*,11,11%
O=[N+]([O-])c1ccc(S(=O)(=O)Nc2nc3ccccc3nc2Nc2ccccc2)cc1,10%,0%,5%,-73*,-5,13%
CCOc1ccc(NC(=O)Cn2sc3nc(C)cc(C)c3c2=O)cc1,-6%,-10%,-24%,-89*,10,?
COc1ccc(NC(=O)Cn2cc(S(=O)(=O)c3ccccc3)c(=O)c3cc(C)ccc32)cc1Cl,.,0%,2%,.,.,.
OCCN1CCN(CC(O)COc2ccc(C34CC5CC(CC(C5)C3)C4)cc2)CC1 (configuration not stated),12µM*,-8%,5%,-97*,2,?
Cc1ccc(Nc2cc(C)nc(-c3ccccc3O)n2)cc1,?,-2%,-1%,-13,-15,-14%
CC1(C)C2CCC1(C)C(SC(=N)N)C2 (configuration not stated),12%,1%,-2%,-82*,4,?
O=C(COC(=O)c1ccc(C(F)(F)F)cc1)NC(=O)C1CCCCC1,.,2%,.,.,-8,.
CSc1cccc(NC(=O)CNC(=O)c2ccc3c(c2)OCO3)c1,-2%,0%,-5%,8,0,-5%
COc1cc2c(Nc3ccc(Br)cc3F)ncnc2cc1OCC1CCN(C)CC1,27µM*,.,.,.,.,?
COc1ccc(-c2nc(CCl)cs2)cc1OC,-3%,0%,-13%,1,0,-5%
CCOc1ccc(N/C(N)=N/c2nc(CSc3nnc(C)s3)cc(=O)[nH]2)cc1,?,?,1%,37,-11,?
N#CC(C#N)=NNc1ccc2cn[nH]c2c1,.,-9%,.,-86*,.,.
CC(C)OC(=O)c1cccc(C(=O)Oc2ccccc2)n1,2%,-5%,1%,30,3,-3%
CCOC(=O)N1CCC2(CC1)C(C(=O)C13CC4CC(CC(C4)C1)C3)C2(C#N)C#N (configuration not stated),-183%[0.0737 µM],0%,0%,-54*,-8,3%
CCOc1ccc(NC(=O)CN(C)C(=O)CC2CCCC2)cc1OCC,-1%,3%,17%,-15,-10,?
Cc1sc2ccccc2[n+]1Cc1ccccc1,.,-2%,.,.,.,.
CC(C)c1cccc(-c2ccc3c(c2)S(=O)(=O)c2cccc(C(=O)NCc4ccccc4Cl)c2C3=O)c1,?,0%,11µM*,18,-28,-97%
